tim10-1 inh = growth inhibitors of tim10-1 mutant yeast | S. cerevisiae tim10-1 ts strain growth, BacTiter-Glo, 24 h | inhibition, % at 20 µM | 2.2% of 330,000 active | AID 463190;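 active = inhibition of at least 40%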;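 also: mutant grown at 25 °C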
TIM10 inh = TIM10 yeast growth inhibition. S. cerevisiae TIM10 strain growth, BacTiter-Glo luminescence, 24 h. inhibition, % at 10 µM. 1.4% of 330,000 active;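 active = inhibition of 40% or more at the single tested concentration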;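 also: wild-type TIM10 isogenic control strain grown at permissive 25 °C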
NLRP3 yeast inh = NALP3 inhibition in yeast; Yeast reconstituted NLRP3/ASC/caspase-1, beta-gal luminescence, 24 h; 0.39% of 330,000 active; inhibition, % at 10 µM; AID 2825;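 active = inhibition of 50% or more; inactive = inhibition below 50%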
PfHsp90 set2 = growth inhibition of yeast expressing Plasmodium Hsp90; S. cerevisiae expressing PfHsp90, BacTiter-Glo ATP, 48 h; yeast lacking PDR1 and PDR3 efflux regulators; 0.32% of 310,000 active; AID 504621; inhibition, % at 9.4 µM;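 active = every replicate shows inhibition above about 80%, whatever the replicate mean, limit read from the data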
tim23-1 inh = growth inhibitors of tim23-1 mutant yeast. S. cerevisiae tim23-1 growth, BacTiter-Glo luminescence, 24 h. inhibition, % at 20 µM. 1.3% of 330,000 active. AID 463212;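 active = growth inhibition of the mutant yeast at or above 50%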;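 also: temperature-sensitive mutant grown at 25 °C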
tim10-1 conf = tim10-1 yeast growth inhibition, confirmed | shares compounds with tim10-1 inh | S. cerevisiae tim10-1 ts strain growth, BacTiter-Glo, 24 h | inhibition, % at 20 µM | 56% of 7,400 active;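 active = inhibition of yeast growth at or above a set limit in either of two repeat tests at 20 µM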;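 also: tim10-1 mutant grown at permissive 25 °C to find synthetic lethal compounds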
TIM10 conf = confirmation of TIM10 yeast growth inhibitors; shares compounds with TIM10 inh; S. cerevisiae tim10 strain growth, BacTiter-Glo luminescence, 24 h; inhibition, % at 10 µM; 63% of 4,600 active;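 active = inhibition of yeast growth at or above a set limit in either of two replicates at 10 µM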; also: this counterscreen used the strain with wild-type TIM10
tim23-1 conf = confirmation of tim23-1 mutant yeast growth inhibitors; shares compounds with tim23-1 inh; AID 463218; inhibition, % at 20 µM; S. cerevisiae tim23-1 growth, BacTiter-Glo luminescence, 24 h; 83% of 4,400 active;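 active = inhibition above about 39% in either of two replicate wells at 20 µM, limit read from the data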;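 also: temperature-sensitive tim23-1 mutant grown at 25 °C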
A number is an active result; – = inactive; · = no result given. An excerpt weighted towards active compounds, which were near 3.7% of everything screened.

SMILES | tim10-1 inh | TIM10 inh | NLRP3 yeast inh | PfHsp90 set2 | tim23-1 inh | tim10-1 conf | TIM10 conf | tim23-1 conf
Nc1nc2c(s1)C(=O)CC(c1ccccc1)C2 (stereo unspecified) | – | – | – | – | – | · | · | ·
Cc1nn(C)c(C(=O)NC(=S)Nc2ccc([N+](=O)[O-])cc2)c1Cl | 51.6 | 41.1 | – | – | – | 39.7 | – | ·
CCOc1ccc(NC(=O)COC(=O)c2ccc3c(c2)C(=O)N(CCc2ccccc2)C3=O)cc1 | – | – | – | – | – | · | · | ·
CN1/C(=C/C(=S)NC(=O)C2(C)CC2(Cl)Cl)C(C)(C)c2ccccc21 (stereo unspecified) | – | – | – | – | – | · | · | ·
CCOC(=O)N1CCN(C(=S)NC(=O)c2c(-c3c(Cl)cccc3Cl)noc2C)CC1 | – | – | – | – | – | · | – | ·
O=C(C1CCN(S(=O)(=O)c2cccc3nsnc23)CC1)N1CCc2ccccc21 | – | – | – | – | – | · | · | ·
CCOC(=O)N/N=C\c1ccc([N+](=O)[O-])s1 | 53.4 | – | – | – | 87.5 | 38.3 | · | 66.2
O=C(c1cccc(F)c1)N1CCC2(CC1)NCCc1[nH]cnc12 | – | – | – | – | – | · | · | ·
COc1ccc(C(=O)c2c(C(F)(F)F)oc3c2C(=O)c2ccccc2C3=O)cc1OC | 52.4 | – | – | – | 67.0 | 40.0 | · | 67.9
O/N=C/c1cn(-c2ccccc2)nc1-c1ccc2c(c1)OCCO2 | – | – | – | – | – | · | – | ·
CC1CN(S(=O)(=O)c2cccs2)CC(C)O1 (stereo unspecified) | – | – | – | – | – | · | · | ·
COc1cc(OC)c(OC)cc1CNCCNC(=O)c1nonc1N | – | – | – | – | – | · | · | ·
Cc1nn2c(NCc3ccccn3)cc(C(C)C)nc2c1-c1ccccc1 | 45 | 64 | – | – | 60 | 49 | 68 | 61
O=c1c(C/C=C/c2ccccc2)c(O)ccn1Cc1ccc(Cl)cc1Cl | – | – | – | – | – | · | · | ·
CC1CCN(c2nnc(-c3ccccc3)c3ccccc23)CC1 | 40.7 | – | – | – | 68.9 | – | · | –
Clc1ccc(-c2csc(=Nc3cccnc3)n2CCCn2ccnc2)cc1Cl | – | – | – | – | – | · | · | ·
COc1ccc(-c2cc(C)no2)cc1S(=O)(=O)NCCCN(C)Cc1ccccc1 | – | – | – | – | – | · | · | ·
CN=c1scc(-c2cccs2)n1/N=C/c1ccc(O)c(O)c1O | 42 | – | – | – | 71 | – | · | 84
Cc1ccccc1Cc1c(C)nc2c(C(=O)N3CCN(Cc4ccc5c(c4)OCO5)CC3)cnn2c1C | – | – | – | – | – | · | · | ·
CCCNC(=O)c1nnsc1S(=O)(=O)c1ccc(Cl)cc1 | 75 | 76 | – | 105 | 64 | 66 | 70 | 63
COCCNC(=O)c1cc2cc3ccc(OC)cc3nc2o1 | – | – | – | – | – | · | · | ·
CCOCC(=O)Nc1nc2ccccc2s1 | – | – | – | – | – | · | · | ·
NC(N)=Nc1nc2ccccc2o1 | – | – | – | – | – | · | · | ·
C=C1CCC[C@]2(C)C[C@H]3OC(=O)C(CN(Cc4ccc(OC)c(OC)c4)CC(C)O)[C@H]3CC12 (stereo partly specified) | 43 | 44 | – | – | – | 40 | 46 | ·
O=C(c1ccc([N+](=O)[O-])o1)N1CCN(c2nc3ccc(F)cc3s2)CC1 | – | 40 | – | · | – | · | 81 | ·
SMILES | tim10-1 inh | TIM10 inh | NLRP3 yeast inh | PfHsp90 set2 | tim23-1 inh | tim10-1 conf | TIM10 conf | tim23-1 conf
CCC1Nc2ncnc(N3CCCCC3)c2N(Cc2ccc(Cl)cc2)C1=O (stereo unspecified) | – | – | – | – | – | · | · | ·
O=C1c2ccccc2C(=O)N1CC1CCCO1 (stereo unspecified) | – | – | – | – | – | · | · | ·
CC1=C(CC(=O)c2ccccc2)C(=O)c2ccccc2C1=O | 48 | – | – | · | 64 | 42 | · | 69
COc1ccc(C2=NCN(c3ccc(C)cc3)C(=S)N2)cc1 | – | – | – | – | – | · | · | ·
CCN1CCN(CCCNC(=O)c2ccc(/C=C3/Oc4ccccc4N(Cc4cccc(C)c4)C3=O)cc2)CC1 | 49 | – | – | – | 57 | – | · | 48
CCCCCCCCNC(=O)/C(C#N)=C/c1ccccc1[N+](=O)[O-] | 50.4 | 63.9 | – | 110.4 | 83.3 | – | 69.8 | 46.9
COc1ccc(/C(N)=N/OC(=O)c2cccc([N+](=O)[O-])c2C)cc1 | 65 | 83 | – | – | 72 | 53 | 78 | 60
CCc1cccc(CC)c1NC(=O)/C(C#N)=C/c1ccccc1C(F)(F)F | 41 | 57 | – | – | 55 | – | – | 42
COc1ccc(S(=O)(=O)N2CCN(CCOc3ccc(Br)cc3)CC2)cc1OC | – | – | – | – | – | · | · | ·
Cc1[nH]n(-c2ccccc2)c(=O)c1C(C[N+](=O)[O-])c1ccc(Br)cc1 (stereo unspecified) | 60 | 49 | – | 122 | 89 | 57 | 69 | 84
COC(=O)c1ccc2c(c1)C(C)(C)C(/C=C/c1ccc(O)cc1)=[N+]2C | 67 | 56 | – | – | 73 | 64 | 55 | 68
O=c1c2c(nc(NCCO)n1CC1CCCCC1)-c1ccccc1CC21CCCC1 | 54.7 | 52.2 | – | – | – | 37.5 | – | ·
Cc1ccc2nc(N(CCN(C)C)C(=O)c3ccc4c(c3)OCCO4)sc2c1 | – | – | – | – | – | · | · | ·
O=C(CNc1cc(S(=O)(=O)N2CCOCC2)ccc1N1CCCC1)NCc1ccco1 | – | – | – | – | – | · | · | ·
COCCCNC(=O)Cn1ccc(N)nc1=O | – | – | – | – | – | · | · | ·
N/C(=N\OC(=O)c1cccs1)c1ccc(Cl)cc1 | 69 | 84 | – | · | 82 | 53 | 84 | 91
O=C(O)c1ccc(Sc2nnnn2-c2ccccc2)c([N+](=O)[O-])c1 | – | – | – | – | – | · | · | ·
Cc1ccc(C(=O)CCC(=O)Nc2ncccc2C)cc1 | – | – | – | – | – | · | · | ·
CCOC(=O)c1ccc(NC(=O)Nc2ncc(Cl)cc2Cl)cc1 | 70 | 76 | – | · | 56 | 78 | 76 | 69
O=[N+]([O-])c1cccc(NC(=S)N2CCc3ccccc32)c1 | 43 | – | – | – | 51 | 32 | · | 49
O=C(CC1C[C@H](C(=O)N2CCOCC2)[C@@]2(CCC3CCCC3)c3[nH]c4ccccc4c3CCN2C1=O)NCCc1ccccn1 (stereo partly specified) | – | – | – | – | – | · | · | ·
COc1ccc2[nH]c(=O)c(CN(Cc3nnnn3Cc3ccco3)C3CCCCC3)cc2c1 | – | – | – | – | – | · | · | ·
C(=C\c1ccccc1)/CSc1nnc(-c2ccncc2)n1Cc1ccco1 | – | – | – | – | – | · | · | ·
Cc1cccn2c(=O)c(C(=O)NC3CCCCC3)c(O)nc12 | 43 | – | – | – | 55 | – | · | 44
O=C(CCCN1C(=O)C(c2ccccc2)Oc2cccnc21)Nc1cccc(F)c1 (stereo unspecified) | – | – | – | – | – | · | · | ·
N#C/C(=C/c1ccccc1[N+](=O)[O-])C(=O)NCc1ccco1 | 52.0 | 59.9 | – | – | 60.0 | 44.9 | – | 54.5
CN(C)CC/C=C1/c2cc(F)ccc2Sc2ccc(Cl)cc21 | – | – | – | – | – | · | · | ·
